# Hit rate of the full screen: of about 360,000 compounds, about 1,300 (0.36%) were called active. The sample as a whole holds a higher share of actives than the screen did. Unmarked numbers belong to inactive results. Rule as the data show it: active = inhibition above about 35% (passing the limit was not always enough); inactive = the rest.
# Target: Polyadenylate-binding protein 1 (Homo sapiens) (UniProt P11940)
# Experiment: PAM2 peptide displacement from PABP1 MLLE – biochemical, fluorescence polarization, FITC-PAM2, GST-MLLE, primary screen (AID 588489);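 also: plate controls were DMSO wells with GST-MLLE for no effect and wells lacking GST-MLLE protein for full effect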
# Conditions: at 20 µM, active compounds read high
# Sequence of Polyadenylate-binding protein 1 (Homo sapiens) (P11940 whole entry, looked up): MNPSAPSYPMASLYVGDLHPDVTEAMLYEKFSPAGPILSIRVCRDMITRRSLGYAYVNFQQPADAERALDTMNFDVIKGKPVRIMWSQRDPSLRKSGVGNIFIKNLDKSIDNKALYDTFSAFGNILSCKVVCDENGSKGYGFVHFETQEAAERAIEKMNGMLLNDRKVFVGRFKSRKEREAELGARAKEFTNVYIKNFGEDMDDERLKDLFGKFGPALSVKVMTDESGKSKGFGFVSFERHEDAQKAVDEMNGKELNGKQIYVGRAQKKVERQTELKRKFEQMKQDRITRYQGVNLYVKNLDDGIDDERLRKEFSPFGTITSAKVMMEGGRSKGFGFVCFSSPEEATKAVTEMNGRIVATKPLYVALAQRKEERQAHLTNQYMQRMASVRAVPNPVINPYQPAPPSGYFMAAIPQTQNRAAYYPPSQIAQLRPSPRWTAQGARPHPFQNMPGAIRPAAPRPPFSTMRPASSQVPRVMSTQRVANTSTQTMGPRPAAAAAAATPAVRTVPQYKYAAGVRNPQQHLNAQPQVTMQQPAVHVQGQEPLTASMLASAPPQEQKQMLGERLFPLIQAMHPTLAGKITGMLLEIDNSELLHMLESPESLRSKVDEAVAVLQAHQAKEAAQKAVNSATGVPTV
row,Structure (SMILES),inhibition
1,Cc1ccc(OCC(=O)Nc2ccccc2C(=O)NC2CC2)cc1C,8.8%
2,O=C(NCc1cn2ccsc2n1)Nc1cccc(Cl)c1,-5.66%
3,CC1=C(C(=O)Nc2ccc(Cl)cc2)C(c2ccco2)NC(=O)N1 (stereo not drawn),-4.08%
4,O=S(=O)(c1cccc(Cn2nnc(-c3ccc(F)cc3)n2)c1)N1CCOCC1,-5.3%
5,O=C1c2ccccc2C(=O)N1CCc1nn[nH]n1,-10.4%
6,CCOC(=O)C1CCCCN1Cc1ccc(OC)c(OC)c1OC (stereo not drawn),0.49%
7,Cc1cc([N+](=O)[O-])c(N2CCC[C@@H]2C(=O)O)c([N+](=O)[O-])c1,11.4%
8,COC(=O)c1c(C)oc2ccc(N(C(=O)Oc3ccccc3)S(=O)(=O)c3ccccc3)cc12,9.28%
9,COc1cc(/C=C2/C(=O)ON=C2C)ccc1OCc1cccc(F)c1,41.5% (active)
10,Cc1nn(C)c(Oc2ccc(Cl)cc2)c1C=O,-2.27%
11,CCCCNC(=O)C1(c2ccc(OC)cc2)CCOCC1,-4.07%
12,O=C(N/N=C/c1ccc(Br)o1)c1cncc(Br)c1,6.99%
13,CC(C)c1cc(C(=O)N/N=C/c2ccoc2)c(O)c(C(C)C)c1,-7.21%
14,CC(Sc1ccc(S(=O)(=O)N2CCN(C)CC2)cn1)C(=O)NC1CCCC(C)C1C (stereo not drawn),-9.12%
15,Cc1cccc(NC(=S)Nc2ccc(Cl)c(Cl)c2)c1,37.8% (active)
16,N#Cc1ccc(C2=CC(=O)C[C@H](c3ccc(Cl)cc3)C2)cc1,6.39%
17,COc1cccc(Nc2ncccc2C(=O)O)c1,8.54%
18,CC(=O)N(c1ccc2oc(=O)sc2c1)S(=O)(=O)c1ccc(C)cc1,41.1% (active)
19,Cc1cccc(N(C(=O)Cc2cccs2)C(C(=O)NC2CCCC2)c2ccsc2)c1 (stereo not drawn),-14.8%
20,CC(NC(=S)Nc1ccc(OC(F)F)cc1)c1ccc(F)cc1 (stereo not drawn),-13.4%
21,CS(=O)(=O)N(CC(=O)N/N=C/c1ccccn1)c1ccc(Oc2ccccc2)cc1,1.62%
22,O=C(CSc1nnnn1-c1ccccc1)NCc1ccco1,-13.1%
23,Cc1ccccc1NC(=O)CSC(=O)c1ccccc1,44.4% (active)
24,CCOc1ccccc1NC(=S)NC(=O)CCc1ccccc1,17.8%

row,Structure (SMILES),inhibition
1,CC1=NOC(=O)/C1=C\c1ccccc1,25.2%
2,Cc1cccc(NC(=O)CSC(N)=O)c1C,38.8% (active)
3,O=Cc1c(Cl)cccc1Cl,9.74%
4,COc1ccc(OC)c(C2N(c3ccccn3)C(=O)C3CCCN32)c1 (stereo not drawn),-4.22%
5,O=C1CCCC(O)=C1N=Nc1ccc(S(=O)(=O)N2CCOCC2)cc1,8.62%
6,COc1cccc(C2SCC(=O)N2c2cccc(C)c2)c1OC (stereo not drawn),20.4%
7,COc1cc2c(cc1NC(=O)COC(=O)/C=C/c1ccccc1)oc1ccccc12,11%
8,CC(=O)Oc1ccc(N(C(C)=O)S(=O)(=O)c2ccc3ccccc3c2)cc1Br,-22.5%
9,CCC(=O)NNc1cc(=O)c2c(=O)n(C)c(=O)n(C)c2[nH]1,-6.2%
10,NC(CSC12CC3CC(CC(C3)C1)C2)C(=O)O (stereo not drawn),11.7%
11,CCOC(=O)N1CCN(C(=O)C2CCN(c3ncnc4c3sc3cccc(F)c34)CC2)CC1,-13.7%
12,O=C(Cc1ccc(Cl)cc1)NC(=S)Nc1ccccc1O,37.5% (active)
13,CN(C(=O)CCN1C(=O)/C(=C/c2ccccc2F)SC1=S)C1CCS(=O)(=O)C1 (stereo not drawn),47.2% (active)
14,CCOC(=O)CNC(=O)CSc1nc2cccnc2n1CC,0.93%
15,C=CC1=C(C(=O)O)N2C(=O)[C@@H](NC(=O)/C(=N\OCC(=O)O)c3csc(N)n3)[C@H]2SC1,41% (active)
16,CC(=O)Nc1ccc(S(=O)(=O)N2CCN(c3ccc([N+](=O)[O-])c(NCCN4CCOCC4)c3)CC2)cc1,-9.63%
17,CCOC(=O)c1c(NC(=O)C2(C)Cc3ccccc3C(=O)O2)sc2c1CCCC2 (stereo not drawn),38.6% (active)
18,CCOC(=O)c1c(NC(=O)C(C)Sc2c[nH]c3ccccc23)sc2c1CCC2 (stereo not drawn),2.56%
19,COc1ccc(NC(=O)c2c(C)oc3c2CCCC3)cc1,6.57%
20,O=C1CCCC(O)=C1N=Nc1ccc2ncsc2c1,45.2% (active)
21,CCN(CC)S(=O)(=O)c1ccc(N2CCOCC2)c(NC(=O)C(C)Oc2ccc(F)cc2)c1 (stereo not drawn),3.55%
22,CCN1C(=O)[C@H]2[C@@H](c3ccc(-c4ccc(OC)cc4)cc3)N[C@@](Cc3ccccc3)(C(=O)OC)[C@H]2C1=O,-0.71%
23,CCOC(=O)C1=C(CSc2nnnn2C)N(C)C(=O)NC1c1ccccc1 (stereo not drawn),-3.23%
24,COc1ccc(N/N=C2/CCCCC2=O)cc1,44.5% (active)
